# Most compounds without a hit are left out; they make up all but 3.3% or so of the library.
# Hsp90 Hop PPI: qHTS Assay for Disrupters of an Hsp90 Co-Chaperone Interaction; Hsp90 C-terminal peptide / TPR2A (Hop) interaction, human; 71,000 compounds, 0.44% hits; AlphaScreen TPR2A-His6 binding biotin-Hsp90 C-terminal peptide; Potency, µM (titrated, usually from 57 µM), inactives show at the highest dose activity change, negative = inhibition; active = well fitted curve in either direction with a large enough effect; inconclusive = small, poorly fitted or top-dose-only effect, or another doubt; also: potency is read from the fitted curve at half-maximal effect; % is scaled to controls: 0 for no effect and ±100 for the full control effect
# HEK293 cAMP cs: qHTS Assay for Agonists of the Thyroid Stimulating Hormone Receptor: Activators of Intracellular cAMP Concentrations in Parental HEK 293; parental HEK293 CNG cAMP sensor, membrane potential fluorescence; Potency, µM (highest dose often 57.1 µM), for the others: top-dose activation, hits mostly activators; 73,000 compounds, 2.5% hits; AID 938, 2007; also: potency is read from the fitted curve at half-maximal effect; % of control where 0% means no effect; nearly all actives have a fitted effect of over 55% in size
#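 Parental HEK 293 cells stably expressing a modified CNG channel (no TSHR) report cAMP rise as membrane depolarization. Membrane potential dye with 100 uM RO 20-1724 was loaded for 60 min at room temperature, then compound added for 30 min; fluorescence read at 590 nm.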
# BRCT inh red: qHTS Assay for Inhibitors of BRCT-Phosphoprotein Interaction (Red Fluorophore); 75,000 compounds, 0.03% hits; Potency, µM (titrated, usually from 76.9 µM), inactives show at the highest dose activity change, negative = inhibition, actives largely listed as inhibitors; BRCT-phosphopeptide binding, red fluorescence polarization; AID 892, 2007; also: % is scaled to controls: 0 for no effect and ±100 for the full control effect
#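 Rhodamine-labelled pBACH1 10-mer (100 nM) bound to BRCT domain (100 nM) at pH 7.3; compounds incubated 12 min room temperature, polarization read. Free peptide defines full inhibition; unlabelled decapeptide titrated as control.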
# TSHR ag: qHTS Assay for Agonists of the Thyroid Stimulating Hormone Receptor. Thyrotropin receptor (Homo sapiens), P16473. HEK293-CNG-TSHR cells (CNG channel as cAMP sensor), membrane potential dye, cAMP. Potency, µM (titrated, usually from 57.1 µM), for inactives: at the highest dose activation, most hits filed as activators. 73,000 compounds, 0.48% hits. AID 926, 2007; active = well fitted activation curve with a large enough effect in the main read-out, with a control signal flat, not every such curve was filed as active; inconclusive = small, poorly fitted or top-dose-only effect, or a change in a side signal; inactive = no such curve, though single readings can be large or run the other way; % of control where 0% means no effect;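 also: the control signal comes from parental cells without the receptor; potency is read from the fitted curve at half-maximal effect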
# Target sequence (P16473 whole entry, looked up): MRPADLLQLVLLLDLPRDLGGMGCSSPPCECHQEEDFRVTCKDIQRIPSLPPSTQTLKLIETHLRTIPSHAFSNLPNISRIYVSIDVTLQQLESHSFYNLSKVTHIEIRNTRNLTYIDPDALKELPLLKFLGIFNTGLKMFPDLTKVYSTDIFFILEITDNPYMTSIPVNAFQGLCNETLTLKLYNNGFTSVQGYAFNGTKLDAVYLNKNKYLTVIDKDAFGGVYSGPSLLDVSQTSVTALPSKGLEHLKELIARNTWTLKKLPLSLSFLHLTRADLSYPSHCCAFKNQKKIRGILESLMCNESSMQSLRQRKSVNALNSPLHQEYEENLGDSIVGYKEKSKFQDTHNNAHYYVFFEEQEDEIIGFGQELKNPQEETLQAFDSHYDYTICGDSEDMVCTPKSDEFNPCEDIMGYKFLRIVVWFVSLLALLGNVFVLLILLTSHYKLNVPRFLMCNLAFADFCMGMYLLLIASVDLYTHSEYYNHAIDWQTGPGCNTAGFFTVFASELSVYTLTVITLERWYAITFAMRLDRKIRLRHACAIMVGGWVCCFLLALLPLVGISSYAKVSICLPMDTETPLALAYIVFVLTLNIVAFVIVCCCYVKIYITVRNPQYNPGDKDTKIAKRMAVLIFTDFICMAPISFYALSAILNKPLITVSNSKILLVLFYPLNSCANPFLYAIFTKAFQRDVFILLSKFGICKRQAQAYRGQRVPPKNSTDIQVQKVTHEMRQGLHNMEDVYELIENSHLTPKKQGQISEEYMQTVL
#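 HEK 293 cells stably expressing TSHR and a cAMP-gated CNG channel; parental CNG-only cells as counterscreen. Cells preloaded 60 min with membrane potential dye plus 100 uM RO 20-1724, then compound 30 min; fluorescence read at 590 nm.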
# YjeE inh: qHTS Assay for Inhibitors of YjeE; purified YjeE enzyme, qHTS inhibition assay; 71,000 compounds, 0.05% hits; AID 605, 2007; Potency, µM
#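 Fluorescence polarization of a BODIPY Texas Red–ADP probe (2 uM) bound to purified YjeE (10 uM) was read after 15 min room-temperature incubation with compounds. Loss of polarization marks inhibitors; ADP serves as titrated control.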
# BRCT inh green: qHTS Assay for Inhibitors of BRCT-Phosphoprotein Interaction (Green Fluorophore) | Breast cancer type 1 susceptibility protein (Homo sapiens), P38398 | BRCA1 BRCT-phosphopeptide binding, green fluorescence polarization | Potency, µM (top dose mostly 76.9 µM), for inactives: at the top dose activity change, negative = inhibition, usual class: inhibitors | 75,000 compounds, 0.05% hits | AID 875, 2007;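 also: potency is read from the fitted curve at half-maximal effect; plate controls were peptide without protein for full effect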
#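 Fluorescence polarization: His-tagged BRCT (~35 kDa BRCA1 C-terminus, 250 nM) bound to 100 nM fluorescein-labeled phosphorylated 10-aa BACH1 peptide, pH 7.3 phosphate buffer with DTT and Tween 20. Compounds incubated 12 min at room temperature; inhibition read as lowered polarization.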
# Hsp90-TPR2A inh: Confirmation Concentration-Response Assay and Counterscreen for Disrupters of an Hsp90 Co-Chaperone Interaction; shares compounds with Hsp90 Hop PPI; AlphaScreen TPR2A-His6 / biotin-Hsp90 peptide binding; activity, negative = inhibition, % at 40 µM or 46 µM, hits read low; 45 compounds, 100% hits;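 active = compound lowering the Hsp90 and TPR2A binding signal, whether or not the linker counterscreen also flagged it as an artifact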
# HEK293 cAMP cnt: Confirmation Concentration-Response Assay for Agonists of the Thyroid Stimulating Hormone Receptor: Activators of Intracellular cAMP Concentrations in Parental HEK 293; shares compounds with TSHR ag; parental HEK293 CNG biosensor, cAMP membrane potential fluorescence; activity change, negative = inhibition, % at 32.9 µM; 150 tested, under 10 active; AID 953, 2007
# Starred values were filed as active, the others as inactive; i = inactive; ? = inconclusive; / = no result given; + = active, no number; [ ] = another dose, or the depositor's remark. Unless noted, calls follow the shape of the dose curve; as a rule, active = well fitted curve in the direction sought with a large enough effect; inconclusive = small, poorly fitted or top-dose-only effect, or another doubt; inactive = no such curve, though single readings can be large; an effect the other way counts as inactive or inconclusive.
SMILES,Hsp90 Hop PPI,HEK293 cAMP cs,BRCT inh red,TSHR ag,YjeE inh,BRCT inh green,HEK293 cAMP cnt,others
Cc1ccccc1N1CCN(c2ncnc3c2cnn3Cc2ccc(Cl)cc2)CC1,25%,18%,-1%,/,i,-4%,?,
COc1cc([C@@H](O)CO)ccc1OS(=O)(=O)O,-9%,5%,3%,6%,i,-1%,/,
Cc1ccc(-n2nc(-c3ccc(N)cc3)cc2N)cc1,-3%[2.3 µM],-6%,1%,-22%,i,-2%,-9[25.6 µM],
NCc1nnn(Cc2ccccc2)c1N,5%[11 µM],0%[11.4 µM],2%[15.4 µM],1%[11.4 µM],i,-1%[15.4 µM],/,
Cc1ccccc1CS(=O)(=O)Cc1ccc(C(=O)NCc2ccccn2)o1,4µM*,2%,-6%,-4%,i,-3%,/,Hsp90-TPR2A inh=-91*[alpha-screen platform artifact]
Cc1nc(NC2CCCCC2)c2nc(-c3ccccc3)n(CC3CCN(C)CC3)c2n1,-5%,?,-1%,?,i,0%,/,
COc1ccc(-c2ccc(-c3noc(C)n3)c(OC)n2)cc1,1%,21%,-4%,3.2µM*,i,-1%,9,
CCCC(=O)C1=C(SCC)CC(C)(C)C(C(=O)OC)C1=O (configuration not stated),1%,?,1%,?,i,-6%,10,
COc1cccc(C(c2nnnn2Cc2ccccc2)N2CCN(C(=O)c3ccco3)CC2)c1OC (configuration not stated),-14%,15%,-1%,25µM*,i,-1%,-4,
CC(C)CC(=O)Nc1cccc(-c2cn3ccsc3n2)c1,-9%,0%,1%,16µM*,i,2%,-9,
CNc1nc(-c2cccc(NS(C)(=O)=O)c2)nc2ccccc12,-2%,6%,-7%,-1%,i,-3%,/,
COc1ccccc1-c1ccc2ncnc(N(C)C)c2c1,-1%,?,1%,?,i,6%,/,
Nc1ccc2c(c1)COc1ccccc1O2,-12%,-9%,2%,-24%,i,1%,-6[25.6 µM],
CC1(c2ccccn2)Nc2ccccc2-c2nc3ccccc3n21 (configuration not stated),7%,11%,-1%,16µM*,i,1%,15,
COc1ccc(C)cc1Cn1c(S(C)(=O)=O)nc2ccccc21,-4%,?,1%,?,i,1%,/,
COc1c2c(nc3ccccc13)O[C@@H]([C@@](C)(O)CO)C2,2%,-7%,1%,/,i,-3%,/,
O=C(N/N=C1/C[C@@H](O)[C@@H](O)[C@@H]2[C@@H]3C(=O)N(C[C@@H]4CCCO4)C(=O)[C@H]3CC[C@@H]12)OCc1ccccc1,/,2%[11.4 µM],0%[15.4 µM],-3%[11.4 µM],/,0%[15.4 µM],/,
O=C(CSc1nnc(-c2ccccc2)n1Cc1ccco1)Nc1ccc2c(c1)OCCO2,-8%,28%,1%,20µM*,i,1%,-7,
N#Cc1nc(Cc2cccc3ccccc23)oc1NCCN1CCCCC1,7.9µM*,-6%,0%,-7%,i,1%,/,Hsp90-TPR2A inh=-23
CN1CCc2c(sc3c2C(=O)NC(c2ccccn2)N3)C1 (configuration not stated),16µM*,1%,-10%,5%,i,-8%,/,Hsp90-TPR2A inh=-81*[alpha-screen platform artifact]
CCOc1nc(-c2ccc(OC)cc2)ccc1-c1noc(C)n1,3%,25%,0%,14%,i,2%,/,
c1ccc(-c2n[nH]c(-c3ccccn3)n2)nc1,0.2µM*,1%,-1%,-3%,i,1%,/,Hsp90-TPR2A inh=-98*[alpha-screen platform artifact]
CC(=O)N1CCN(c2ccccc2NC(=O)COc2ccc(Cl)cc2Cl)CC1,-9%,26%,-1%,28%,i,3%,/,
CCCn1c(-c2ccc(F)cc2)nc2c(NCCCCN(C)C)nc(C)nc21,2%,?,0%,?,i,-1%,/,
Oc1c(CN2CCOCC2)cc(COCc2ccccc2)c2cccnc12,1.6µM*,11%,0%,-2%,i,-2%,/,Hsp90-TPR2A inh=-100*[alpha-screen platform artifact]
SMILES,Hsp90 Hop PPI,HEK293 cAMP cs,BRCT inh red,TSHR ag,YjeE inh,BRCT inh green,HEK293 cAMP cnt,others
N=C1N=C(N)c2cc3ccccc3cc21,2%,-1%,-1%,-2%,i,0%,/,
Cc1ccccc1NC(=O)N1C2CCCC1CC(NC(=O)C1CC1)C2 (configuration not stated),-3%,1%,1%,6%,i,1%,20[25.6 µM],
COCCn1nnnc1C(c1cccs1)N1CCN(c2nc3ccccc3s2)CC1 (configuration not stated),-1%,20%,0%,13%,i,-3%,/,
CCCc1nc2c(=O)n(C)c(=O)nc-2n(C)n1,/,/,/,/,/,/,/,Hsp90-TPR2A inh=+
COC(=O)Cc1cc(=O)n(-c2nc3ccccc3[nH]2)[nH]1,7.9µM*,-9%,-2%,-6%,i,0%,/,Hsp90-TPR2A inh=-100*[alpha-screen platform artifact]
CCCC(=O)c1cc(O)c(O)cc1O,-7%,?,0%,?,i,-1%,/,
CCC(C)(C)n1nnnc1CN(Cc1ccco1)Cc1cc2cc3c(cc2[nH]c1=O)OCO3,-16%,12%,-2%,25µM*,i,2%,-12,
Cc1cc(-n2c(C)cc(C(=O)CSc3nnc4sc5ccccc5n34)c2C)no1,-2%,2%,1%,5%,i,-2%,/,
O=C(O)c1ccc2cc(-c3ccc(O)c(C45CC6CC(CC(C6)C4)C5)c3)ccc2c1,/,7%,-3%,1%,/,1%,/,
Fc1ccc(CSc2nnc(-c3cnccn3)n2Cc2ccco2)cc1,-7%,10%,0%,13%,i,2%,/,
O=C(O)[C@@H]1CCN(Cc2oc(CO)cc(=O)c2O)C1,0%[11 µM],6%[11.4 µM],2%[15.4 µM],6%[11.4 µM],i,0%[15.4 µM],/,
O=S(=O)(c1ccccc1)N1CCN(C2CCN(Cc3ccccc3)CC2)CC1,-5%,23%,-1%,8%,i,-1%,1[25.6 µM],
COc1ccc(F)cc1S(=O)(=O)n1cc(C)nc1-c1ccccc1,?,4%,1%,7%,i,-4%,-53[25.6 µM],
